Sampled rows, rich in hits. Any-hit rate of the full collection: about 2.8%.
HEK293 viab: reduces viability of HEK-293 SNCA reporter cells; HEK-293-SNCA-luc viability, GF-AFC fluorescence, 24 h; Potency, µM (highest dose often 57.1 µM), for the others: at the highest dose activity change, negative = cytotoxicity, actives largely listed as cytotoxic; AID 1671193; actives 0.12% (n = 150,000);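 note: potency is the fitted concentration of half-maximal effect; 0% = DMSO-treated cells and -100% = medium-only wells without cells; nearly all actives have a fitted effect of over 30% in size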
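HEK-293-SNCA-luc cells (1500/well) plated 24 h, then exposed 24 h to a dilution series; GF-AFC added 30 min at 37C, fluorescence 405/540 nm; normalised to medium-only and DMSO wells, Hill fit.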
SNCA expr inh: SNCA gene expression inhibition. HEK-293 SNCA-luciferase knock-in, luminescence, 24 h. Potency, µM (doses to about 57.2 µM), without a hit: at the top dose activity change, negative = inhibition, usual class: inhibitors. actives 0.17% (n = 140,000);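 note: potency is the fitted concentration of half-maximal effect; plate controls were DMSO cells for no effect and cell-free wells for full effect; nearly all actives have a fitted effect of over 45% in size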
IP6K1 inh: IP6K1 kinase inhibition. Q92551. IP6K1 kinase, ADP-Glo luminescence, 2 h; hits give low values. activity change, % (series mostly up to about 58 µM). actives 0.81% (n = 140,000). AID 1645851; in the data active = activity change below about -25%; note: % is set by controls: 0 for no effect and ±100 for the full control effect
Target sequence (Q92551 whole entry, looked up): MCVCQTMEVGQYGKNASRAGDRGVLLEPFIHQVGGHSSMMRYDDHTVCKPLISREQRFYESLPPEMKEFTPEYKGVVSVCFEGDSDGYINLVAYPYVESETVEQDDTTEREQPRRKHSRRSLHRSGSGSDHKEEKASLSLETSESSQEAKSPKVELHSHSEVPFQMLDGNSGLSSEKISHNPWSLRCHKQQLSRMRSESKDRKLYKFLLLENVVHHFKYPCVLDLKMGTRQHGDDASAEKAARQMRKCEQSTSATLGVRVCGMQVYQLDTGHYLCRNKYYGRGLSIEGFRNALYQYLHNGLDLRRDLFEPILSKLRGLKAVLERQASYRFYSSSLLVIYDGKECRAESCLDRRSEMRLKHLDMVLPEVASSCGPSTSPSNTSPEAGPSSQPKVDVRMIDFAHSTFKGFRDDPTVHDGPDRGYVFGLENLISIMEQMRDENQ
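ADP-Glo luminescence measures ADP made by human IP6K1 during a 2 h RT reaction with ATP/IP6 (mix at 1.3 mM/130 uM); top library doses 57.5 and 19.1 uM final.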
KDM5B inhibitor: inhibitors of human KDM5B histone demethylase | KDM5B demethylase, FDH-coupled NADH fluorescence (FDH is formaldehyde dehydrogenase) | Potency, µM (doses to about 57.7 µM), usual class: inhibitors | actives 2.6% (n = 220,000) | AID 1347165; note: potency is the fitted concentration of half-maximal effect; 0% is about no effect; nearly all actives have a fitted effect of over 70% in size
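Measured: NADH fluorescence change, 30 min, RT. System: KDM5BΔAP 200 nM final, H3K4me3 peptide, α-KG, Fe(II), ascorbate, NAD⁺ plus FDH, pH 7.5 HEPES. Compounds: titrated, 10 min pre-incubation with enzyme.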
* = called active by the depositor; i = inactive; ? = inconclusive; nt = no result given; ! = not active in a repeat; [ ] = remark or other dose. Unless noted, calls come from the whole dose curve; as a rule, active = well fitted curve in the direction sought with a large enough effect; inconclusive = small, poorly fitted or top-dose-only effect, or another doubt; inactive = no such curve, though single readings can be large; an effect the other way counts as inactive or inconclusive.

SMILES	HEK293 viab	SNCA expr inh	IP6K1 inh	KDM5B inhibitor
Cc1ccccc1C(=O)N1CCC[C@H]1c1nc(-c2ccc(F)cc2)no1	-5%	8%	4	i
Cc1cc(=O)n(CC(=O)Nc2ccc(C(C)C)cc2)c(N2CCc3ccccc3C2)n1	-1%	3%	15	i
O=C(Cc1cccc(F)c1)NCCC1CCN(C(=O)Nc2ccccc2)CC1	5%	14%	-8	i
NC(=O)c1ccc2c(c1)C1(CCN(CC3CC3)C1)CN2Cc1ccccc1 (configuration not stated)	-11%[87.6 µM]	24%[87.6 µM]	9	35µM*
O=C(O)c1ccnc(-c2ccnc(NCCN3CCCCC3=O)n2)c1	4%	-22%	44	22µM*
Cc1cc2cc(-c3c(C)noc3C)nc(-c3ccc(CO)cc3)c2o1	4%[87.6 µM]	63%[87.6 µM]	-18	?
C=CCn1c(N2CCN(Cc3ccc(Br)cc3)CC2)nc2c1c(=O)[nH]c(=O)n2C	nt	nt	nt	i
COc1cc(F)ccc1-c1ccnc2nc(CCc3ccccc3)nn12	0%	-21%	3	25µM*
CCOC(=O)N1CCN(C(=O)CN(c2ccccc2OCC)S(=O)(=O)c2ccc(C)cc2)CC1	nt	nt	nt	i
CC1(COc2cccnc2)COc2ccc(C(=O)NCC3CCOCC3)cc2N1 (configuration not stated)	8%[87.6 µM]	-8%[87.6 µM]	1	35µM*
CC(=O)Nc1ccc([C@@H](O)[C@H]2COCC(=O)N2CC(C)C)cc1	6%[87.6 µM]	-16%[87.6 µM]	8	i
O=C(Nc1ccc(Cl)cc1Cl)C1CC2CCC1C2 (configuration not stated)	nt	nt	nt	i
Cc1cccc(N2CCN(c3ncncc3-c3nc(-c4ccccc4)no3)CC2)c1	4%	79%	1	22µM*
O=C(c1ccncc1)N1CCCN(Cc2cccnc2)c2ccccc21	3%	44%	0	i
CC(=O)N1CC(CO)C2(CCN(Cc3cccc(C#N)c3)CC2)C1 (configuration not stated)	0%	8%	6	i
CC(C)Oc1ccc(C(=O)Nc2cccc3ncccc23)cc1	nt	nt	nt	i
Cn1ncc2c(C(=O)NCc3cccs3)cc(-c3ccc(C(F)(F)F)cc3)nc21	nt	nt	-5	nt
COCCCNC(=O)c1cc2c(=O)[nH]c(-c3ccccc3)cn2n1	-19%	0%	4	25µM*
O=C(NC1CC1)C1CCCN(Cc2cccc(-c3ccc(F)cc3F)c2)C1 (configuration not stated)	-1%	-1%	7	nt
CN(C)CC(=O)Nc1ccc(OC2CCN(C)CC2)nc1	-18%	-24%	4	i
Cc1ccc(CN2CCc3nc(C(=O)Nc4ccccc4)oc3CC2)cc1	-11%[87.6 µM]	59%[87.6 µM]	10	35µM*
O=C(c1ccc(Cl)cc1)N1CCC(n2cc(-c3ccccn3)[nH]c2=O)CC1	2%	1%	5	45µM*
COc1ccc(-c2nc(C)nc3c2CCC3)c2ccc(C)nc12	-15%	54%	13	28µM*
CN1[C@@H](CCC(=O)NCc2cccnc2)CNC(=O)[C@@H]2[C@H]1CCN2Cc1ccc(O)cc1	-7%	10%	-8	?
COc1ccc(-c2cc3nc4c(c(=O)n3[nH]2)CN(C(=O)c2ccc(C)cc2)CC4)cc1	13%	?	14	?
SMILES	HEK293 viab	SNCA expr inh	IP6K1 inh	KDM5B inhibitor
O=C(O)c1cc2cn(C3CC3)cc2s1	0%	-23%	-13	25µM*
C1CCC(c2nc(CCOCC3CCCC3)no2)NC1 (configuration not stated)	-3%	-10%	2	28µM*
NC1CCc2nn(CC(=O)NCc3ccc4c(c3)OCO4)c(=O)n2CC1 (configuration not stated)	7%	1%	-13	10µM*
Cc1cc2cc(NS(=O)(=O)c3c(C)cccc3[N+](=O)[O-])ccc2[nH]1	nt	nt	nt	i
CC(NC(=O)c1ccc2nccn2c1)c1ccc(F)cc1 (configuration not stated)	10%[87.6 µM]	16%[87.6 µM]	-8	35µM*
COc1cc([C@H]2Oc3cc([C@H]4Oc5cc(O)cc(O)c5C(=O)[C@H]4O)ccc3O[C@H]2CO)ccc1O	15%	?	nt	nt
O=C(N[C@@H]1CN(c2ncccn2)C[C@H]1CO)c1cc2ccccc2[nH]1	-3%	119%	2	14µM*
O=C(CCOc1cc(Cl)ccc1Cl)Nc1ccc(-n2cnnn2)cc1	nt	nt	nt	i
c1ccc(-c2ccc(N3CC4(CCNCC4)C3)cc2)cc1	32µM*	?	nt	nt
Cc1ccc(-c2ccc3nnc(CNC(=O)COc4ccccc4)n3n2)cc1C	-5%	-7%	-5	28µM*
Cc1ccccc1N1CCN(C(=O)c2noc(-c3ccc[nH]c3=O)n2)CC1	16%	13%	6	28µM*
Cc1cc(C)c(C(=O)N[C@H](C2CCNCC2)C2CC(O)C2)c(C)c1 (some centres not stated)	0%	-15%	27	i
CCS(=O)(=O)NCCC(c1ccccc1)c1ccccc1	nt	nt	nt	i
Cc1cc(C(=O)N[C@@H]2CCOC[C@H]2OCC(=O)O)sc1-c1ccccc1	2%	-5%	-6	25µM*
COCCOc1nc(-c2ccc(Cl)c(Cl)c2)n(-c2ccc(NC(=O)CCl)cc2)n1	30µM*!	15%	9	nt
O=C(NCCN1CCOCC1)c1ccc(-c2ccc(N3CCCCC3)nc2)cc1	-23%	19%	-4	28µM*
COCc1ccc2c(c1)c(OC(C)(C)C(=O)NCCN1CCOCC1)nn2CCC(C)C	2%	26%	-1	25µM*
Cc1ccc(C(=O)NC2CCN(c3nc4ncccc4o3)CC2)cc1	?	1%[87.6 µM]	3	35µM*
O=C(NCc1ccc(C(F)(F)F)cc1)[C@@H]1Cc2nc[nH]c2CN1Cc1ccc([N+](=O)[O-])cc1	-7%	2%	21	i
O=C(NCc1cccnc1)c1nc(-c2ccccc2)cc2[nH]ccc12	-5%[87.6 µM]	-12%[87.6 µM]	-8	35µM*
COCCn1cnc2ccc(-c3cccnc3OC)nc2c1=O	-8%[87.6 µM]	34%[87.6 µM]	11	40µM*
Cc1cccc(S(=O)(=O)Nc2nc3ccccc3nc2Nc2ccc(C)c(F)c2)c1	nt	nt	nt	i
O=C(Cc1c[nH]c2ccccc12)N1CCC(c2nc(CCOCC3CCCC3)no2)C1 (configuration not stated)	-9%[12.5 µM]	20µM*	13	i
COc1ccc(-c2nn(-c3ccc(C)cc3C)c(OC(C)=O)c2-c2ccc(NC(C)=O)cc2)c(OC)c1	16%	6%	1	32µM*
COCc1ccc2c(c1)c(OC(C)(C)C(=O)NC(C)C)nn2Cc1cccc(OC)c1	-1%[87.6 µM]	-4%[87.6 µM]	-8	35µM*
Cc1ccnc(NCCNC(=O)C2CCC(=O)N(CC3CCCCC3)C2)c1 (configuration not stated)	2%	4%	-10	28µM*
CCOC(=O)C1(Cc2ccc(Cl)cc2)CCN(C(=O)c2cc(C)oc2C)CC1	?	-29%	2	32µM*
COc1ccc(C(=O)NC2CCN(Cc3ccc(-c4ccsc4)cc3)C2)cc1 (configuration not stated)	-9%	-11%	-6	nt
CNC(=O)c1cc(-c2ccccc2OC)cc2c1OCCN2Cc1cccnc1	-17%[87.6 µM]	1%[87.6 µM]	-19	28µM*
O=C1NCC2(CCN(c3nccc(CCC(F)(F)F)n3)CC2)O1	0%	-10%	-7	20µM*
